Assay results as given in PubChem BioAssay AID1159580 (chemical genetic matrix, 2015).
Values joined by “and” are separate entries in the source; they are usually repeats but may differ in a detail not shown here. Equal values may be shown once. Screen size: about 5,500 compounds; about 2,000 (36%) were called active. Roughly 18% stayed inconclusive and do not appear here. Rule as the data show it: active = normalized growth mostly below about 0.91 (no sharp cut-off); inconclusive = no clear call, values can overlap the other calls; inactive = mostly above about 0.92. The list shows a part of the results.

Assay: chemical genetic growth profiling, strain panel (AID 1159580);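 also: tested at 20 µM; growth read once vehicle control cultures reached saturation at 30 °C; 1 = growth at the plate median or of vehicle wells; lower values mean less growth of the strain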
Details: S. cerevisiae deletion strains, growth OD

Measured: normalized growth

O=C(CCc1ccc(O)cc1)c1c(O)cc(O)cc1O
inactive: locus YAL013W, strain DEP1, active compounds read low 1.01 | locus YAL021C, strain ccr4, active compounds read low 0.998 | locus YAL026C, strain drs2, active compounds read low 1 | locus YAL030W, strain snc1, active compounds read low 1.01 | locus YAL040C, strain CLN3, active compounds read low 1.05 | locus YBL061C, strain skt5, active compounds read low 1.02 | locus YBR009C, strain hhf1, active compounds read low 0.992 | locus YBR021W, strain FUR4, active compounds read low 1.03 | locus YBR023C, strain chs3, active compounds read low 0.999 | locus YBR171W, strain sec66, active compounds read low 1.02 | locus YBR229C, strain ROT2, active compounds read low 0.991 | locus YBR231C, strain swc5, active compounds read low 1.01 | locus YBR279W, strain paf1, active compounds read low 1.01 | locus YCL011C, strain gbp2, active compounds read low 1.02 | locus YCL016C, strain dcc1, active compounds read low 1.01 | locus YCL029C, strain bik1, active compounds read low 1 | locus YCL061C, strain MRC1 (second series), active compounds read low 1.01 | locus YCL061C, strain MRC1, active compounds read low 0.99 | locus YCL069W, strain vba3, active compounds read low 1.02 | locus YCR088W, strain abp1, active compounds read low 1.02 | locus YDL005C, strain med2, active compounds read low 1.02 | locus YDL035C, strain GPR1, active compounds read low 1.01 | locus YDL040C, strain nat1, active compounds read low 0.997 | locus YDL074C, strain BRE1, active compounds read low 0.987 | locus YDL101C, strain DUN1, active compounds read low 1.01 | locus YDL134C, strain PPH21, active compounds read low 1.01 | locus YDL185W, strain tfp1, active compounds read low 1.01 | locus YDL192W, strain arf1, active compounds read low 1.01 | locus YDR001C, strain nth1, active compounds read low 1.02 | locus YDR069C, strain doa4, active compounds read low 0.978 | locus YDR101C, strain arx1, active compounds read low 1.02 | locus YDR137W, strain rgp1, active compounds read low 1.11 | locus YDR150W, strain NUM1, active compounds read low 1 and 0.988 | locus YDR159W, strain sac3, active compounds read low 1.04 | locus YDR162C, strain NBP2, active compounds read low 0.989 | locus YDR195W, strain ref2 1 | locus YDR297W, strain sur2, active compounds read low 1 | locus YDR318W, strain mcm21, active compounds read low 1.04 | locus YDR334W, strain swr1, active compounds read low 1 | locus YDR335W, strain msn5, active compounds read low 1.01 | locus YDR363W, strain ESC2, active compounds read low 0.977 | locus YDR388W, active compounds read low 1.01 | locus YDR392W, strain spt3, active compounds read low 1 | locus YDR502C, strain sam2, active compounds read low 0.994 | locus YEL003W, strain gim4, active compounds read low 1.01 | locus YEL037C, strain rad23, active compounds read low 1 | locus YEL061C, strain CIN8 (second series), active compounds read low 1.02 | locus YEL061C, strain CIN8, active compounds read low 0.997 | locus YER002W, strain NOP16, active compounds read low 1.02 | locus YER015W, strain faa2, active compounds read low 1 | locus YER016W, strain bim1, active compounds read low 1.01 | locus YER110C, active compounds read low 1.01 | locus YER111C, strain swi4, active compounds read low 1.01 | locus YER155C, strain BEM2 (second series), active compounds read low 1 | locus YER155C, strain BEM2, active compounds read low 1.01 | locus YER167W, strain BCK2, active compounds read low 1.02 | locus YFR010W, strain ubp6, active compounds read low 0.992 | locus YGL078C, strain dbp3, active compounds read low 1.01 | locus YGL086W, strain mad1, active compounds read low 1.01 | locus YGL167C, strain pmr1, active compounds read low 1.01 | locus YGL173C, strain kem1, active compounds read low 1.02 | locus YGL227W, strain vid30, active compounds read low 1.02 | locus YGL240W, strain doc1, active compounds read low 1.01 | locus YGL248W, strain PDE1, active compounds read low 1 | locus YGL253W, strain hxk2, active compounds read low 1.02 | locus YGR078C, strain PAC10, active compounds read low 0.987 and 1.01 | locus YGR135W, strain pre9, active compounds read low 0.998 | locus YGR229C, strain SMI1, active compounds read low 0.979 | locus YHR013C, strain ard1, active compounds read low 0.99 | locus YHR027C, strain rpn1, active compounds read low 1.01 | locus YHR030C, strain SLT2, active compounds read low 1 and 0.997 | locus YHR079C, strain IRE1 (second series), active compounds read low 1 | locus YHR079C, strain IRE1, active compounds read low 0.983 | locus YHR094C, strain hxt1, active compounds read low 0.999 | locus YHR129C, strain ARP1, active compounds read low 0.998 | locus YHR142W, strain chs7, active compounds read low 1.01 | locus YHR200W, strain rpn10, active compounds read low 1.02 | locus YIL066C, strain RNR3, active compounds read low 1.01 | locus YIL073C, strain SPO22, active compounds read low 1.1 | locus YIL125W, strain kgd1, active compounds read low 1.03 | locus YIR030C, strain dcg1, active compounds read low 1.01 | locus YJL092W, strain hpr5, active compounds read low 1.01 | locus YJL095W, strain BCK1 (second series), active compounds read low 1.01 | locus YJL095W, strain BCK1, active compounds read low 0.994 and 0.99 | locus YJL115W, strain asf1, active compounds read low 1.02 | locus YJL129C, strain trk1, active compounds read low 1.05 | locus YJL134W, strain LCB3, active compounds read low 1.01 | locus YJL154C, strain vps35, active compounds read low 1.02 | locus YJL164C, strain tpk1, active compounds read low 0.984 | locus YJL166W, strain qcr8, active compounds read low 1.01 | locus YJL168C, strain set2, active compounds read low 0.995 | locus YJL187C, strain SWE1 (second series), active compounds read low 0.995 | locus YJL187C, strain SWE1, active compounds read low 1.02 | locus YJR043C, strain POL32, active compounds read low 0.997 | locus YJR066W, strain TOR1, active compounds read low 0.948
